Measurements reported in PubChem BioAssay (EPA / NIEHS).
“And” between values parts separate entries of the source, which are not always exact repeats. Identical values can stand only once. Records with an inconclusive call do not appear. The source made the active and inactive calls. How the source made its calls: active means hit-call score of the fitted dose curve at least 0.9, where 1 is the maximum; inconclusive means response in the unintended direction; inactive means score below 0.9.

What follows are molecules tested against human Aurora Kinase A - serine/threonine-protein Kinase 6 (AurA), AURKA (gene 6790) (UniProt O14965) (assay: NVS_ENZ_hAurA: NovaScreen (NVS) Enzymatic Assay for human Aurora Kinase A - serine/threonine-protein Kinase 6 (AurA) (AID 2283142)).
Chain of human Aurora Kinase A - serine/threonine-protein Kinase 6 (AurA), AURKA (gene 6790) (O14965 whole entry, looked up): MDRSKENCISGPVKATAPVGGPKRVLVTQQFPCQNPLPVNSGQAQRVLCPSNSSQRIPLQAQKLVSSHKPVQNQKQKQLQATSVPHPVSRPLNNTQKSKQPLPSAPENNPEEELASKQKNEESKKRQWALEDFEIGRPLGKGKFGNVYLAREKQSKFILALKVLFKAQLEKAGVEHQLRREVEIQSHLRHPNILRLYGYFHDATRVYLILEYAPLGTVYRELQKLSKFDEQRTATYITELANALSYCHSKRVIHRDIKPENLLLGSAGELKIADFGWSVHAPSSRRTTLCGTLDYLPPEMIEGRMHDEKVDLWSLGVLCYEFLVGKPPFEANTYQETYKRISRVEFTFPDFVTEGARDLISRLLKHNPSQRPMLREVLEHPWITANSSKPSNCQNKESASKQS
How it was run: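 Cell-free enzymatic assay with human Aurora A, 1 hour after dosing. Fluorescent substrate turnover detected after electrophoretic mobility shift separation of substrate and product. Screened at 25 uM, actives retested in concentration-response up to 50 uM.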
In the case of CCC(C)(C)C(=O)OC1=C(c2ccc(Cl)cc2Cl)C(=O)OC12CCCCC2, the outcome is reported as “inactive”.
O=S(=O)(O)C(F)(F)C(F)(F)C(F)(F)C(F)(F)C(F)(F)C(F)(F)C(F)(F)C(F)(F)F was tested, and the AC50 was 25.4 µM (active) and 27.4 µM (active).
N#Cc1c(Cl)c(Cl)c(Cl)c(C#N)c1Cl was tested, and the outcome was “inactive”.
With O=C(Nc1ccccc1)Nc1cnns1 the outcome was “inactive”.
For O=C(O)C(F)(F)C(F)(F)C(F)(F)C(F)(F)C(F)(F)C(F)(F)C(F)(F)F, the outcome was “inactive”.

These molecules were tested against human Caspase 8 (CASP8), CASP8 (gene 841) (UniProt Q14790) (assay: NVS_ENZ_hCASP8: NovaScreen (NVS) Enzymatic Assay for human Caspase 8 (CASP8) (AID 2283146)).
Chain of human Caspase 8 (CASP8), CASP8 (gene 841) (Q14790 whole entry, looked up): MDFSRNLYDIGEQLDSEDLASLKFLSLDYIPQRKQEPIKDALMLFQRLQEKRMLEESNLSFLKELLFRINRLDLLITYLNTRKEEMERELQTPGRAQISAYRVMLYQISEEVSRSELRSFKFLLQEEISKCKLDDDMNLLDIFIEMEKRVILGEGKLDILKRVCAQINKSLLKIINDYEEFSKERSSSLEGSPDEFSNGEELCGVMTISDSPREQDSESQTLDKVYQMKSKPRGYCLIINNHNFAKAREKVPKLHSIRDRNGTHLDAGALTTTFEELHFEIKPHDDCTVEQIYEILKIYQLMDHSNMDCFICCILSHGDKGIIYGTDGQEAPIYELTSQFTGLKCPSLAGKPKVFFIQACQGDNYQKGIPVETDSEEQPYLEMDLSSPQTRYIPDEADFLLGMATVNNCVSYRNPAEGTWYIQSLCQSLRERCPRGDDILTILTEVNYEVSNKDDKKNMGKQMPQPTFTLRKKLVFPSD
How it was run: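 E. coli-expressed enzyme was used in a cell-free fluorogenic substrate assay read 1 h after dosing. Loss of signal was scored relative to DMSO, and the primary screen was run in duplicate at 25 uM.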
For COc1nn(CSP(=S)(OC)OC)c(=O)s1, the outcome was “inactive”.
For O=S(=O)(O)C(F)(F)C(F)(F)C(F)(F)C(F)(F)C(F)(F)C(F)(F)C(F)(F)C(F)(F)F, the outcome was “inactive”.
For O=C1c2ccccc2C(=O)N1SC(Cl)(Cl)Cl, the outcome was “inactive”.
For C[C@H]1[C@H](c2ccc(Cl)cc2)SC(=O)N1C(=O)NC1CCCCC1, the outcome was “inactive”.
For Oc1cc(Cl)ccc1Oc1ccc(Cl)cc1Cl, the outcome was “inactive”.
